Among all 310,000 compounds or so, about 14,000 (4.5%) showed an effect of 50% or more. Effects have a minus sign here. The list comes from a sample in which strong results are over-represented; it also holds similar structures and randomly drawn compounds.
What follows are compounds tested against human ether-à-go-go-related gene (hERG) potassium channel (human, UniProt Q12809) (assay: primary screen, population patch clamp on CHO cells stably expressing hERG; higher = less effect of the substance).
human ether-à-go-go-related gene (hERG) potassium channel, sequence (Q12809 whole entry, looked up): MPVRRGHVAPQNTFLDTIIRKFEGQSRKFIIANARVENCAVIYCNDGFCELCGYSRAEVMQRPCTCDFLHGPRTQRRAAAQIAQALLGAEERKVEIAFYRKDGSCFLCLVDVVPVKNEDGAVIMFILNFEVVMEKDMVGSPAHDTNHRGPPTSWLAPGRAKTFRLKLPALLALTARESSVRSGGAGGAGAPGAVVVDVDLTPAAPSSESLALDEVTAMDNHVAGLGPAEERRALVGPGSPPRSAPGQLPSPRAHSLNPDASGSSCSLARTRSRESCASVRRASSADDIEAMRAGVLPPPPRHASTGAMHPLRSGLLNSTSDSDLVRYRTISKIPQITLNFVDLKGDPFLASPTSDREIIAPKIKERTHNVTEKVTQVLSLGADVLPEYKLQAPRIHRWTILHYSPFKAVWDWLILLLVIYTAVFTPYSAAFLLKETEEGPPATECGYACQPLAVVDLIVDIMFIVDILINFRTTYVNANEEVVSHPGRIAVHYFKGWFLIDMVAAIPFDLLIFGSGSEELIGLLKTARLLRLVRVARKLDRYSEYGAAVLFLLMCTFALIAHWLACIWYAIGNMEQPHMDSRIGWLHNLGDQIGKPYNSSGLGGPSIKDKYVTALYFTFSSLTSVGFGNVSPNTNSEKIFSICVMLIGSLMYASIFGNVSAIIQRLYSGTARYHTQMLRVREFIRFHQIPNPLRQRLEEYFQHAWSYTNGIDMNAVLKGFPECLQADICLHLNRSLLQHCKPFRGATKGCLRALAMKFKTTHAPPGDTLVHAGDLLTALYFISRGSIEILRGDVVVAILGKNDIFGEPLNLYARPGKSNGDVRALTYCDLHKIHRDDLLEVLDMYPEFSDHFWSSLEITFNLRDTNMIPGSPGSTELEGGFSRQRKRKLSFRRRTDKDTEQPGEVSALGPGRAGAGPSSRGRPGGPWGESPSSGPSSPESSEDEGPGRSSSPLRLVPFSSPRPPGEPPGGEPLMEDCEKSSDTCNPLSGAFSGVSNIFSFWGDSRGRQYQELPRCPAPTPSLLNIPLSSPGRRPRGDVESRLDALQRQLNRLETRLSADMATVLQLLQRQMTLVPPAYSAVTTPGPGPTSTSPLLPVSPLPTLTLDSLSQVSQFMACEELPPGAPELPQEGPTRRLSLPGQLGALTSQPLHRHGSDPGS
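Further: peak tail current of the secondary pulse compared with the same well before compound.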

Compound | hERG current change (%, negative = inhibition) at 10uM [%]
Cc1sc2ncnc(N3CCC(C(=O)NNC(=O)COc4ccccc4F)CC3)c2c1C | -57
CCN(CC)CCn1c2c(c(SCC(=O)Nc3cc(C)on3)nc1=O)CCCC2 | -25
Cc1ccc(CNC(=O)CCCn2nc(C)c3c(C)n(-c4ccccc4)nc3c2=O)cc1 | 5.48
COc1ccc(S(=O)(=O)N2CCOCC2)cc1NC(=O)COc1ncnc2ccccc12 | 6.62
Cc1cc(N2CCN(C)CC2)nc2ccccc12 | -0.28
CCCN(Cc1nnc(-c2ccccc2Cl)o1)C(=O)c1oc2ccccc2c1C | -13.1
C1=CCC(CN2CCNCC2)CC1.O=C(O)C(F)(F)F (stereo not drawn) | 9.96
CCN(CC)S(=O)(=O)c1cccc(NC(=O)c2ccc(C#N)cc2)c1 | -35
Cc1ccc2c(c1)C1CN(C)CCC1N2S(=O)(=O)c1cccc(C(F)(F)F)c1 (stereo not drawn) | -40.1
COc1cccc(-c2nnc(SCc3ccc(C#N)cc3)n2Cc2ccco2)c1 | -70.3
Cc1nn(-c2ccccc2)c2nc(-c3ccncc3)cc(C(=O)NCc3ccco3)c12 | -66.6
Cc1c(NC(=O)COC(=O)/C=C/c2cccc(Cl)c2)c(=O)n(-c2ccccc2)n1C | -58.7
CC1(C)CC(=O)C2=C(C1)N(CCN1CCOCC1)C1=C(C(=O)CC(C)(C)C1)C2c1cccc(Cl)c1 | -54
CCOC(=O)C1=C(CN2CCN(C(=O)c3ccco3)CC2)NC(=O)NC1c1ccc(OC)cc1 (stereo not drawn) | -64.9
Cc1ccccc1NS(=O)(=O)c1ccc(C)c(C(=O)N2CCOCC2)c1 | 1.47
CC(=O)Nc1c(Nc2ccccc2)c2ccccc2oc1=O | 3.92
O=C(CN1C(=O)c2ccccc2C1=O)Nc1cccc(S(=O)(=O)Nc2ccccc2Cl)c1 | 19.9
Cc1c(NC(=O)COc2ccccc2Cl)c(=O)n(-c2ccccc2)n1C | -4.59
Clc1ccc(Cc2ccccc2)nn1 | 4.59
CCCOc1cccc(C2C(C(=O)c3ccc(C)o3)=C(O)C(=O)N2c2nc(C)c(C(C)=O)s2)c1 (stereo not drawn) | 9.66
Cl.NS(=O)(=O)c1ccc(CCNC/C=C/c2ccccc2)cc1 | -48.7

Compound | hERG current change (%, negative = inhibition) at 10uM [%]
CCN1CCN(C(CNS(=O)(=O)c2cccs2)c2cccnc2)CC1 (stereo not drawn) | -61.4
Fc1ccccc1NC(=S)N1CCN(C/C=C/c2ccccc2)CC1 | -23.4
Cc1ccc(NC(=O)c2ccc(C)c(S(=O)(=O)N3CCOCC3)c2)nc1 | -6.9
CCOC(=O)C1(CC2CCCCO2)CCN(Cc2ccc(OC)cc2F)CC1 (stereo not drawn) | -54.8
CC(C)CCn1c(CN2CCN(c3cccc(Cl)c3)CC2)nc2c1c(=O)n(C)c(=O)n2C | -5.6
O=C(c1cc(-c2cccc(O)c2)on1)N1CCN(C(c2ccccc2)c2ccccc2)CC1 | 10.8
COCCCNC(=O)/C=C/c1ccc(OCc2c(F)cccc2Cl)cc1 | -1.25
CCOc1ccc2[nH]c3c(NCCN(C)C)ncnc3c2c1 | -19
Cc1nn(CC(=O)NCCCN2CCCCC2)c(=O)c2cc(-c3ccccc3)nn12 | -49.4
Cc1nc(C)c(-c2ccc(SCc3ccc(Cl)cc3)nn2)s1 | -14.7
COc1cccc2c3c(c(C)nc12)CCN3c1ccccc1 | -54.6
COc1ccc(-c2cc(=[NH+]c3cccc(C(=O)O)c3)c3cc(C)ccc3o2)cc1.[O-][Cl+3]([O-])([O-])[O-] | -0.536
Cc1ccc(C)c(N2CCN(C(=O)CN(C)S(=O)(=O)c3ccc4c(c3)CCC(=O)N4)CC2)c1 | -41.5
O=S(=O)(c1cccc(F)c1)N1CCC(CO)(Cc2cccc(F)c2)CC1 | -18.2
CC(=O)N/C(=C/c1ccc2c(c1)OCO2)C(=O)NCCCO | 23.3
COc1ccc(CCNc2nc(-c3cccnc3)nc3ccccc23)cc1OC | -1.54
Cc1nn(CCCC(=O)NC2CCC(C)CC2)c(=O)c2nn(-c3ccccc3)c(C)c12 (stereo not drawn) | -5.97
COc1ccc(NC(=O)CN(C)CC(=O)Nc2ccc(N3CCOCC3)cc2)c([N+](=O)[O-])c1 | -26.2
COc1cc(C(=S)N2CCCC2)ccc1O | 18.6
COC(=O)c1cc2sc(Cl)cc2n1Cc1nc(-c2ccccc2)oc1C | 3.5
Cn1c(SCc2nc(-c3ccc(Cl)cc3)no2)nnc1-c1ccco1 | -53.2

Compound | hERG current change (%, negative = inhibition) at 10uM [%]
O=C(CN(C(=O)c1csnn1)c1ccc(F)cc1)NCCc1ccccc1 | 7.95
COc1cccc(NC(=O)CN(C)C(C)C(=O)Nc2ccc(S(=O)(=O)N3CCCC3)cc2)c1 (stereo not drawn) | -0.933
CCOC(=O)COn1c(=O)c(-c2ccc(Cl)cc2)[n+]([O-])c2ccccc21 | -4.24
CCCN(Cc1ccccc1)C(=S)Nc1ccc(OCC)cc1 | -35.8
CCS(=O)(=O)NCC(c1cccnc1)N1CCN(c2ccc(F)cc2)CC1 (stereo not drawn) | -7.91
Cc1ccc(N(C)C(=O)C2CCCN2S(=O)(=O)c2ccc3c(c2)n(C)c(=O)c(=O)n3C)cc1 (stereo not drawn) | -2.28
CCc1ccc(NC(=O)CCn2c(=O)oc3ccccc32)cc1 | -10.1
CCN(CC)Cc1c(O)ccc2occ(C(=O)c3ccccc3)c12 | -72.6
O=C(CSCC(=O)N1CCOCC1)Nc1nc(-c2ccccc2)cs1 | -14.8
COc1ccc(Cl)cc1NC(=O)COC(=O)CCCC1=NS(=O)(=O)c2ccccc2N1 | 21.4
COc1ccc(S(=O)(=O)N2CCCCCC2)cc1C(=O)N(C)Cc1c(F)cccc1Cl | -49.8
O=Cc1c(NCc2ccccc2F)c2ccccc2[nH]c1=O | 13.8
CC(C(=O)N1CCc2ccccc21)N1CCN(Cc2ccc(Cl)cc2)CC1 (stereo not drawn) | -67
Clc1cccc(Cc2ccc(Cl)nn2)c1 | -3.46
CC1(C)CC(=O)C2=C(C1)N(CCN1CCOCC1)C1=C(C(=O)CC(C)(C)C1)C2c1ccc(Cl)cc1 | -34.1
CC(C)CN1CCC(=O)N(CCSc2ccc(Br)cc2)CC1 | -61.3
Cc1nc(N2CCN(c3ccccn3)CC2)c2c(C)c(C(=O)Nc3ccc(F)cc3Cl)sc2n1 | -41.6
FC(F)(F)c1cc(-c2ccc(Cl)cc2)nc2ncnn12 | -16.2
CCOc1ccc(-c2cnc3n2CCCCC3)cc1 | -63.3
CCCCCOc1ccc(Br)cc1/C(C)=N/NC1=NCCN1 | -70.1
COC(=O)c1cccc(Oc2cccc(C(F)(F)F)c2)n1 | 13

Compound | hERG current change (%, negative = inhibition) at 10uM [%]
COc1ccc(CNC(=O)Nc2ccc3c(c2)N(C)C(=O)CS3)cc1 | -0.138
Cc1ccccc1NC(=O)CNC(=O)Cc1cccc2ccccc12 | 1.16
COc1ccc(NC(=O)CCN2C(=O)c3cccc([N+](=O)[O-])c3C2=O)cc1 | -5.08
OCCC1CN(Cc2cnc(-c3cccc4ccccc34)nc2)CCN1C1CCCCC1 (stereo not drawn) | -13.2
COc1cc2c(cc1NC(=O)c1cccnc1)CCCC2 | 14.2
CN1CCN(C(=O)c2cnn3c2NC(c2ccccc2)CC3C(F)(F)F)CC1 (stereo not drawn) | 17.1
Cc1cccc(C)c1-n1nnnc1C1(Nc2ccccc2)CCCCC1 | -4.36
Cc1nccn1CCN(C)Cc1cn(Cc2ccccc2)nc1-c1ccc2c(c1)OCO2 | -60
N/C(=N\OC(=O)C(c1ccccc1)c1ccccc1)c1ccccn1 | 8.35
O=C(NCC(O)CO)c1csc(Nc2cccc3ccccc23)n1 (stereo not drawn) | -2.43
CC1(C)C(C#N)=C(N)Oc2c1c(=O)oc1ccccc21 | 0.829
CCC(=O)NC(=S)Nc1ccc(N2CCOCC2)cc1 | -2.62
COc1cc(/C=C/c2ccc3c(Br)cc(Br)c(O)c3n2)ccc1O | 17.2
CCCC1S/C(=N/N=C/c2ccc(C)cc2)N(Cc2ccc(OC)cc2)C1=O (stereo not drawn) | 9.81
Cc1nn(-c2ccccc2)c2c1C(O)CC(C)(C)C2 (stereo not drawn) | 17.8
COc1ccc(/C(C)=N/NC(=O)Cc2ccc(Cl)cc2)cc1 | 14.6
O=C(OC(C(=O)NCc1ccc2c(c1)OCO2)c1ccccc1F)c1ccco1 (stereo not drawn) | -31.1
COc1ccc(C(=O)ON=C2CCN(C)CC2)cc1.Cl | 12.8
CCOC(=O)/C=c1\s/c(=C\c2ccc(C(=O)OC)cc2)c(=O)n1CC(=O)Nc1ccccc1.Cl | 19.5
O=C(Nc1ccc(S(=O)(=O)C(F)F)cc1)c1ccc2c(=O)n3c(nc2c1)CCC3 | 24.1
COc1ccc(C2NC(=O)CCC2[N+](=O)[O-])cc1OC (stereo not drawn) | 10.1
